Screening results: PubChem BioAssay, National Center for Advancing Translational Sciences (NCATS)
Hits are enriched below; roughly 3.3% of the tested compounds scored in any of these assays.
AmpC detergent = qHTS Inhibitors of AmpC Beta-Lactamase (assay with detergent); P00811; AmpC hydrolysis of nitrocefin, absorbance 480 nm, 0.01% Triton; Potency, µM (titrated, usually from 114 µM), without a hit: top-dose activity change, negative = inhibition, actives largely listed as inhibitors; 0.041% of 370,000 active; AID 485294, 2010;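 further: 0% = no-compound wells and -100% = no-enzyme wells; nearly all actives have a fitted effect of over 25% in size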
Target sequence (P00811 whole entry, looked up): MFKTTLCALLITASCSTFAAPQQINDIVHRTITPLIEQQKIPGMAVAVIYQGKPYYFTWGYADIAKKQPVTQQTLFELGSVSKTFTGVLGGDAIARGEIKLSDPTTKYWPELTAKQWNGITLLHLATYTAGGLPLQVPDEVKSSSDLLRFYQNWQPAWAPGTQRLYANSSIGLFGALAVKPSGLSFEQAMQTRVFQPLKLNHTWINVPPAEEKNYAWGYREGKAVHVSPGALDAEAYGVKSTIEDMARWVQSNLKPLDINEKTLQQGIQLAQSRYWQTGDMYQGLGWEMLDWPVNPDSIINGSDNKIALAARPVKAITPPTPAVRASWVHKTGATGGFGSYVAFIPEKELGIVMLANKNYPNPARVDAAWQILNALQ
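AmpC (5.3 nM in the dispensed reagent) in 20 mM phosphate pH 7.0 with 0.01% (detergent screen) or 0.0001% Triton X-100 was preincubated with compounds for 15 min at room temperature. Nitrocefin was then added from an 800 uM solution, and hydrolysis was followed at 480 nm.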
SARS PLpro yeast = qHTS of Yeast-based Assay for SARS-CoV PLP; S. cerevisiae expressing SARS-CoV PLpro, growth rescue; Potency, µM (series often up to 32.9 µM), for inactives: top-dose activity, positive = growth rescue, hits mostly activators; 0.19% of 330,000 active; AID 485353, 2010; calls by dose curve; further: 0% is about no effect; nearly all actives have a fitted effect of over 55% in size
TbPYK inhibitor = qHTS of Trypanosoma Brucei Inhibitors | pyruvate kinase (Trypanosoma brucei), Q57TT1 | TbPYK enzyme, Kinase-Glo Plus ATP luminescence, 45 min | Potency, µM (highest dose often 76.8 µM), without a hit: top-dose activity, negative = inhibition, actives largely listed as inhibitors | 0.12% of 410,000 active | AID 624173, 2012; further: on the % scale 0 is the no-effect control and ±100 the full control effect; nearly all actives have a fitted effect of over 50% in size
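TbPYK + substrate in 50 mM TEA pH 7.2, 100 mM KCl, 10 mM MgCl2, 0.05% BSA, 0.01% Tween-20; cpd pinned; ADP 130 uM final; 45 min RT; Kinase-Glo Plus 10 min; luminescence endpoint.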
AmpC no deterg = qHTS Inhibitors of AmpC Beta-Lactamase (assay without detergent); AID 485341, 2010; Potency, µM (highest dose often 57.1 µM), for inactives: at the top dose activity change, negative = inhibition, most hits filed as inhibitors; 0.52% of 330,000 active; P00811; AmpC nitrocefin hydrolysis, absorbance 480 nm, 0.0001% Triton;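 further: plate controls were no compound for no effect and no enzyme for full effect; nearly all actives have a fitted effect of over 20% in size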
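20 mM phosphate pH 7.0 + 0.01% (detergent screen) or 0.0001% Triton X-100; 5.3 nM AmpC reagent; cpd preinc 15 min RT; nitrocefin (800 uM stock) to start; A480 q20 s × 4 min; Activity was normalised to no-enzyme and no-compound control wells.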
Sm TGR block = qHTS Assay for the Inhibitors of Schistosoma Mansoni Peroxiredoxins | Schistosoma mansoni thioredoxin glutathione reductase (TGR), Q962Y6 | purified TGR, DTNB reduction, TNB absorbance 405 nm | Potency, µM (doses to about 114 µM), for inactives: at the top dose activity change, negative = inhibition, most hits filed as inhibitors | 3% of 360,000 active; further: on the % scale 0 is the no-effect control and ±100 the full control effect; nearly all actives have a fitted effect of over 60% in size
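Kinetic colorimetric format: TGR-catalysed, NADPH-driven DTNB reduction monitored via TNB absorbance. Enzyme dispensed at 20 nM; compound exposure 15 min at room temperature before reaction start.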
RE007 growth inh = qHTS Assay for Inhibitors of the HIV-1 protein Vpr | AID 651644, 2012 | 0.21% of 360,000 active | S. pombe RE007 Vpr strain, BacTiter-Glo ATP luminescence, 24 h | Potency, µM (doses to about 92.2 µM), inactives show at the highest dose activity change, negative = less growth, actives largely listed as inhibitors; active means well fitted falling curve with a large enough effect; inconclusive means small, poorly fitted or top-dose-only effect; inactive means no such curve, though single readings can be large or run the other way; further: on the % scale 0 is the no-effect control and ±100 the full control effect; nearly all actives have a fitted effect of over 50% in size
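Fission yeast RE007 carrying one integrated HIV-1 vpr copy, seeded at OD 0.01 in PMG+AL medium with 23 nL pinned compound. Grown 24 h at 30 degrees; viability read by BacTiter-Glo luminescence after 5 min.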
An asterisk follows results filed as active. Unless noted, the call rests on the fitted dose curve; in most records, active means well fitted curve in the direction sought with a large enough effect; inconclusive means small, poorly fitted or top-dose-only effect, or another doubt; inactive means no such curve, though single readings can be large; an effect the other way counts as inactive or inconclusive. Potency means the concentration at half of the fitted maximal effect.

O=C(COc1cc(F)ccc1[N+](=O)[O-])Nc1ccc(N2CCCCC2)cc1 was read as AmpC detergent inconclusive, TbPYK inhibitor -3.8%, AmpC no deterg 0.8%, Sm TGR block -10.8% and RE007 growth inh -3.7%.
Cc1cc(C)c2c(=O)n(CC(=O)N3CCC(N4CCCCC4)CC3)sc2n1 was read as AmpC detergent 56.2µM*, SARS PLpro yeast -8.5%, TbPYK inhibitor inconclusive, AmpC no deterg 20µM*, Sm TGR block -27.7% and RE007 growth inh inconclusive.
For CCCCOc1cccc(C2c3c(oc4ccccc4c3=O)C(=O)N2c2ccccn2)c1 (stereo not drawn) the results were AmpC detergent -1.7%, TbPYK inhibitor -5.7% and Sm TGR block -7.8%.
For CCCN(CCC)CCCNC(=O)c1cc2c(=O)n(C)c3ccccc3c2n1C the results were AmpC detergent inconclusive, SARS PLpro yeast -0.1%, TbPYK inhibitor 1.2%, AmpC no deterg 155.4%, Sm TGR block inconclusive and RE007 growth inh -12.3%.
`CC1(C)CC(=O)C(C=Nc2cccnc2/N=C/C2=C(O)CC(C)(C)CC2=O)=C(O)C1` gave AmpC detergent 0.7%, SARS PLpro yeast -2.1%, TbPYK inhibitor -13.5%, AmpC no deterg -12.3%, Sm TGR block 22.4µM* and RE007 growth inh -11.8%.
`Cc1[nH]n(-c2ccccc2)c(=O)c1-c1ccc(Cl)cc1` gave AmpC detergent 2.8%, SARS PLpro yeast 1.8%, TbPYK inhibitor 2.2%, AmpC no deterg -35.4%, Sm TGR block -1.2% and RE007 growth inh -11.8%.
For CCNC(=O)CC1C(=O)N(c2ccc(F)cc2)C(=O)N1Cc1ccc(OC)c(OC)c1 (stereo not drawn) the results were AmpC detergent inconclusive, TbPYK inhibitor 4.7% and Sm TGR block -13.7%.
Screening O=C(CSc1nnc(-c2cnccn2)n1Cc1ccco1)c1ccc(Cl)cc1 returned AmpC detergent -9.0%, SARS PLpro yeast 0.3%, TbPYK inhibitor -12.3%, AmpC no deterg 8.4%, Sm TGR block 10µM* and RE007 growth inh -1.6%.
O=C(CN1CCN(S(=O)(=O)c2ccc(Br)cc2)CC1)c1ccc(O)c(O)c1 was read as AmpC detergent -0.8%, SARS PLpro yeast -1.6%, TbPYK inhibitor inconclusive, AmpC no deterg -26.8%, Sm TGR block 14.1µM* and RE007 growth inh 5.6%.
Screening CCOC(=O)c1c(C)[nH]c(C=Nc2ccc(OC)cc2)c1O returned AmpC detergent -12.3%, SARS PLpro yeast -16.3%, TbPYK inhibitor -4.6%, AmpC no deterg -24.7%, Sm TGR block -16.6% and RE007 growth inh 8.6%.
CCSC1(SCC)N=C(N)C2(C#N)C(c3ccccc3)NC3=C(CCC3)C12C#N (stereo not drawn) was read as AmpC detergent inconclusive, SARS PLpro yeast -3.6%, TbPYK inhibitor -12.6%, AmpC no deterg -33.9%, Sm TGR block inconclusive and RE007 growth inh inconclusive.
`CCOC(=O)c1cc2occc2n1CC(=O)N1CCCc2ccccc21` gave AmpC detergent -4.1%, SARS PLpro yeast 0.5%, TbPYK inhibitor -12.1%, AmpC no deterg -1.9%, Sm TGR block 8.91µM* and RE007 growth inh -2.2%.
For CC(C)CC1C(C#N)=C(N)Oc2n[nH]c(-c3cccs3)c21 (stereo not drawn) the results were AmpC detergent inconclusive, SARS PLpro yeast -13.5%, TbPYK inhibitor -1.4%, AmpC no deterg -23.2%, Sm TGR block 6.9% and RE007 growth inh -9.5%.
CCOC(=O)c1c(NC(=O)CCS(=O)(=O)c2ccccc2)sc2c1CC(C)(C)NC2(C)C was read as AmpC detergent -6.0%, SARS PLpro yeast -0.4%, TbPYK inhibitor -1.5%, AmpC no deterg 44.8%, Sm TGR block 39.8µM* and RE007 growth inh -18.0%.
`COc1ccccc1C(=O)Nc1nc2ccccc2[nH]1` gave AmpC detergent inconclusive, SARS PLpro yeast -15.7%, TbPYK inhibitor 10µM*, AmpC no deterg -25.3%, Sm TGR block 1.3% and RE007 growth inh inconclusive.
Screening C=CCOC(=O)C1=C(C)NC(SCC(=O)N(CC)CC)=C(C#N)C1c1ccccc1 (stereo not drawn) returned AmpC detergent inconclusive, SARS PLpro yeast -6.8%, TbPYK inhibitor -8.9%, AmpC no deterg 87.6%, Sm TGR block 3.3% and RE007 growth inh 48.2%.
Screening O=C(O)c1ccccc1C(=O)N1CCN(c2ccccc2)CC1 returned AmpC detergent -16.6%, SARS PLpro yeast 17.0%, TbPYK inhibitor 3.4%, AmpC no deterg -4.4%, Sm TGR block 35.5µM* and RE007 growth inh -6.6%.
For CCOC(=O)C1CCCN(C2CC(=O)N(c3ccc(C)cc3)C2=O)C1 (stereo not drawn) the results were AmpC detergent 1.8%, SARS PLpro yeast -38.5%, TbPYK inhibitor 0.4%, AmpC no deterg -1.1%, Sm TGR block inconclusive and RE007 growth inh inconclusive.
Screening O=C(CCc1c[nH]c2ccccc12)N=Nc1c(O)[nH]c2ccccc12 returned AmpC detergent -5.8%, SARS PLpro yeast 0.4%, TbPYK inhibitor -8.7%, AmpC no deterg 31.6µM*, Sm TGR block -1.8% and RE007 growth inh 1.0%.
CCC(Sc1nc2ccccc2c2nc(-c3ccccc3)nn12)C(=O)Nc1cccc(OC)c1 (stereo not drawn) was read as AmpC detergent 8.0%, TbPYK inhibitor -9.8% and Sm TGR block 1.6%.
For OC(c1ccccc1)C1CN(Cc2ccccc2)CCC1(O)c1ccccc1 (stereo not drawn) the results were AmpC detergent inconclusive, SARS PLpro yeast 1.5%, TbPYK inhibitor 1.3%, AmpC no deterg -30.9%, Sm TGR block 20µM* and RE007 growth inh -2.6%.
For Cc1ccc(-c2nc(C)sc2CC(=O)NCc2ccco2)cc1 the results were AmpC detergent -14.8%, SARS PLpro yeast -5.2%, TbPYK inhibitor -17.8%, AmpC no deterg -12.1%, Sm TGR block 22.4µM* and RE007 growth inh 3.5%.
CCOc1cccc(C(=O)N(Cc2ccc(F)cc2)Cc2ccco2)c1 was read as AmpC detergent 3.1%, TbPYK inhibitor -3.1% and Sm TGR block 1.0%.
For CN(Cc1cccnc1)Cc1c(C(=O)N2CCc3ccccc3C2)nc2ccc(Cl)cn12 the results were AmpC detergent 3.9%, SARS PLpro yeast -0.8%, TbPYK inhibitor 1.4%, AmpC no deterg 66.7%, Sm TGR block 31.6µM* and RE007 growth inh -9.7%.
For Cc1cc(NS(=O)(=O)c2ccc(NC(=O)c3ccccc3C)cc2)no1 the results were AmpC detergent -9.3%, SARS PLpro yeast 1.4%, TbPYK inhibitor -0.4%, AmpC no deterg -5.6%, Sm TGR block -1.6% and RE007 growth inh -1.3%.
